# Experimental data reported in PubChem BioAssay.
# The source made the active and inactive calls.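 The calls were made as follows, unless noted: active = inhibition above 20% together with a positive visual image hit; inconclusive = visual image hit but inhibition not above 20%; inactive = no visual image hit.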
# How the values were obtained:
# [1] = inhibitors of TNFa-induced NFkB p65 translocation, primary screen, imaging, HUVEC, MLSMR starter and 10KST1 sets (AID 438); conditions: HUVEC TNFa-induced p65 nuclear translocation; cell count: measured here: nuclei count (cytotoxicity indicator), at 2.08 µM; inhibition: at 2 µM, stronger effect = higher value, 0% TNFa-plus-vehicle, 100% no-TNFa wells;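 also: compound added about 3h40 before a 20 min TNFalpha stimulation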;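 as to inhibition: signal is the nuclear over cytoplasmic p65 intensity ratio per well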
# [2] = inhibitors of mutant huntingtin aggregation, primary screen, imaging, exon1htt(103Q)mCFP cells, high-content imaging (AID 483;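 active = visual image review flags a hit and inhibition of aggregation exceeds 20%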;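 also: compound exposure lasted 3 days before fixation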;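 as to nuclei count: percent of the per-plate median nuclei count of sample wells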); conditions: exon1htt(103Q)mCFP cell line, aggregate imaging, at 2 µM; inhibition of aggregation: stronger effect = higher value; nuclei count: measured here: cell count, toxicity
# [3] = inhibitors of E-selectin induction by TNFa, primary screen, imaging, HUVEC, immunofluorescence, MLSMR starter and 10KST1 sets (AID 487;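 active = visually confirmed hit in the image check and inhibition above 20%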;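 as to inhibition: signal is fraction of cell area covered by stained E-selectin grains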;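 as to nuclei count: 100% = median nuclei count of all wells on the same plate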); conditions: HUVEC TNFalpha-induced E-selectin immunofluorescence imaging, at 2 µM; inhibition: stronger effect = higher value; nuclei count: measured here: cell number, toxicity
# [4] = target: Voltage-gated potassium channel subunit beta-2 (Rattus norvegicus) (UniProt P62483); test: KvBeta enzyme negative modulators, primary screen, biochemical, NADPH fluorescence (AID 622;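 active = fluorescence slope higher than the sample average by over 3 SD, cut at about -0.22 in these data, passing the limit was not always enough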;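 also: slope of raw intensity against log time taken from 70 to 1610 s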); conditions: recombinant KvBeta, 4-cyanobenzaldehyde reduction, at 10 µM, stronger effect = higher value
# Voltage-gated potassium channel subunit beta-2 (Rattus norvegicus), sequence (P62483 whole entry, looked up): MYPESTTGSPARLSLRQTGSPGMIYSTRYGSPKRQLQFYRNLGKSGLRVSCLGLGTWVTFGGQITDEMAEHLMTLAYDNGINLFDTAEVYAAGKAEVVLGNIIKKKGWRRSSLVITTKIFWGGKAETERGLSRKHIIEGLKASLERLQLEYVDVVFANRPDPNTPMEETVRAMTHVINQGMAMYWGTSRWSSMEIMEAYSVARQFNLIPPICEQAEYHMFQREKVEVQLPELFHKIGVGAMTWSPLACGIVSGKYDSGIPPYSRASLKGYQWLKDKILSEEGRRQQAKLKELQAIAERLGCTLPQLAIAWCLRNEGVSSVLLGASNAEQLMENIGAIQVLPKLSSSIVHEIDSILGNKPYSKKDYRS
# [5] = target: Voltage-gated potassium channel subunit beta-2 (Rattus norvegicus) (UniProt P62483); test: KvBeta positive modulators, primary screen, biochemical, NADPH fluorescence (AID 623;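 active = NADPH fluorescence slope more negative than the mean of all samples by about 3 SD, 99.7% confidence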;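 also: fluorescence intensity change per second fitted from 20 to 320 s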); conditions: Recombinant KvBeta, NADPH fluorescence decrease slope, 10 min; at 10 µM; stronger effect = lower value
# [6] = target: Alpha-2C adrenergic receptor (Homo sapiens) (UniProt P18825); test: modulators of alpha2C/GIRK thallium flux, primary screen, cell-based, HEK293 alpha2C/GIRK1/2 (AID 624;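 active = fluorescence slope after compound addition differing from the mean of all screened samples at 99.7% confidence, in either direction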;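 also: slope of fluorescence ratio to pre-addition baseline per second over 15 to 24 s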); conditions: thallium flux BTC fluorescence, at 10 µM, actives lie on both sides
# Alpha-2C adrenergic receptor (Homo sapiens), sequence (P18825 whole entry, looked up): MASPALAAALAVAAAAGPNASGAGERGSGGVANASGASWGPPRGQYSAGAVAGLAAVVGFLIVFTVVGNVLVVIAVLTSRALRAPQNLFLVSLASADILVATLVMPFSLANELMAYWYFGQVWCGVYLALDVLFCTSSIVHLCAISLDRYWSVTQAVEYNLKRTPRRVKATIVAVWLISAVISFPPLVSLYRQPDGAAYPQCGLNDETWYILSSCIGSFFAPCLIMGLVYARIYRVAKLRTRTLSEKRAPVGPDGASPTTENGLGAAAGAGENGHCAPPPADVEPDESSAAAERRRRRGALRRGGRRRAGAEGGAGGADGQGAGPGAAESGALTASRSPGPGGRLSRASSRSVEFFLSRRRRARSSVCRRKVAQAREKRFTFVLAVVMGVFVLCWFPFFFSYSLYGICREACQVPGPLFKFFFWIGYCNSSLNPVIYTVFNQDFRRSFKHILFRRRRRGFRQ
# [7] = inhibitors of Sendai virus-induced IRF3 signaling, primary screen, TLR/RLR signaling modifier project, cell-based, Sendai virus stimulus, luciferase, 10K MLSCN set (AID 602276;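 active = inhibition at or above 50% at 10 µM; inactive = inhibition below 50%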;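 also: firefly luciferase from ISG56 promoter only with Renilla not read in this screen; 0% = Sendai virus plus DMSO and 100% = medium plus DMSO without virus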); conditions: HEK293 RL24 IRF3 luciferase reporter, at 10 µM, stronger effect = higher value
# [8] = inhibitors of poly I:C-induced TLR3 signaling, primary screen, cell-based, poly I:C stimulus, luciferase, 10K MLSCN set (AID 602277;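 active = inhibition of the reporter signal at or above 50%; inactive = inhibition below 50%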); conditions: HEK293-TLR3 RL24 IRF3 luciferase reporter, at 10 µM, stronger effect = higher value
SMILES,cell count [1],inhibition [1],inhibition of aggregation [2],nuclei count [2] [%],inhibition [3],nuclei count [3] [%],fluorescence slope [4],NADPH fluorescence slope [5],slope [6],inhibition [7],inhibition [8]
CCOC(=O)c1ccc(N(CC(=O)NC2CCCC2)C(=O)CNC(=O)c2ccco2)cc1,626,-7.8% (inactive),5.5% (inactive),79.3,-11.3% (inactive),105,-0.508 (inactive),-5.1e-05 (inactive),0.0066 (inactive),15.3% (inactive),18.5% (inactive)
Cc1cccc(NC2SC(=O)N(c3ccccc3)C2=O)c1 (configuration not stated),152,-14.3% (inactive),11.5% (inactive),92.8,26.4% (inactive),80.9,-0.377 (inactive),5.7e-06 (inactive),0.00476 (inactive),-2.7% (inactive),-12.1% (inactive)
CCCCCc1c(O)nc(SCC(=O)NCC2CCCO2)[nH]c1=O (configuration not stated),579,7.7% (inactive),-2.5% (inactive),108,-51.3% (inactive),111,-0.417 (inactive),3.1e-05 (inactive),0.00681 (inactive),3.21% (inactive),1.9% (inactive)
CCOc1ccc(C2CC(c3cccc(C)c3)n3ncnc3N2)cc1 (configuration not stated),666,0.3% (inactive),-18.7% (inactive),90.6,-13.6% (inactive),109,-0.622 (inactive),1.7e-06 (inactive),0.0075 (inactive),-8.73% (inactive),10.7% (inactive)
Cn1c(SCc2c(F)cccc2Cl)nnc1-c1cccs1,662,9.6% (inactive),-11.9% (inactive),25.4,-9.9% (inactive),115,-0.445 (inactive),-2.8e-05 (inactive),0.00484 (inactive),-93.7% (inactive),-167% (inactive)
CC(C)(C)C(=O)CCN1C(=O)C2(OCCO2)c2ccccc21,702,-4.9% (inactive),-30.1% (inactive),118,-140% (inactive),123,-0.497 (inactive),-2.7e-05 (inactive),0.00626 (inactive),11.4% (inactive),22.3% (inactive)
COCCN(C(=O)c1csnn1)C(C(=O)NC1CCCCC1)c1cccs1 (configuration not stated),370,5% (inactive),-6.3% (inactive),107,-52.1% (inactive),95.8,-0.335 (inactive),5.1e-05 (inactive),0.00648 (inactive),10.7% (inactive),23.1% (inactive)
Cc1ccc(C)c(N2CCN(S(=O)(=O)c3ccc4c(c3)OCCO4)CC2)c1,521,-2.6% (inactive),-13.4% (inactive),134,-136% (inactive),209,-0.64 (inactive),3.2e-05 (inactive),0.00722 (inactive),10.2% (inactive),16.3% (inactive)
N#CC1=C(N)Oc2c(ccc3cccnc23)C1c1cccnc1 (configuration not stated),749,7.3% (inactive),4.4% (inactive),89,-67.8% (inactive),130,-0.469 (inactive),-2e-05 (inactive),0.0058 (inactive),47.8% (inactive),45.8% (inactive)
CCn1c(C)c(CCC(=O)O)c(=O)n2nc(-c3ccccc3OC)cc12,400,7.4% (inactive),0% (inactive),103,-121% (inactive),108,-0.548 (inactive),-1.2e-05 (inactive),0.00427 (inactive),-9.14% (inactive),2.68% (inactive)
CC(C)=CCCC(C)N(C=O)C(C)CCC=C(C)C (configuration not stated),470,8.1% (inactive),4.3% (inactive),98.2,-144% (inactive),126,-0.598 (inactive),-1.6e-06 (inactive),0.00568 (inactive),10.3% (inactive),-8.14% (inactive)
CCN(CCCNC(=O)COc1cc(=O)n(CC)c2ccccc12)c1ccccc1,377,0.6% (inactive),1.3% (inactive),104,13.8% (inactive),96.1,-0.501 (inactive),-4e-05 (inactive),0.00565 (inactive),5.07% (inactive),7.25% (inactive)
